Bioassay records: PubChem, National Center for Advancing Translational Sciences (NCATS)
TGFb SMAD3 inh = qHTS for Inhibitors of TGF-b | HepG2 CAGA-GFP TGF-b/SMAD3 reporter, GFP fluorescence, 18 h; TGF-beta stimulated, 500 pg/mL final | Potency, µM (titrated, usually from 46.1 µM), for inactives: at the top dose activity, negative = inhibition, usual class: inhibitors | 1.2% of 410,000 active | AID 588855, 2011; further: potency means the concentration at half of the fitted maximal effect; on the % scale 0 is the no-effect control and ±100 the full control effect; nearly all actives have a fitted effect of over 65% in size
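HEPG2 CAGA-GFP reporter cells (1000/well, DMEM with 1% FBS) received compounds, then recombinant TGF-beta at 500 pg/mL final for 18 hours at 37 degrees C. Per-cell GFP summed per well was normalised to unstimulated and stimulated DMSO controls before curve fitting.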
TDP1 cell noCPT = qHTS for Inhibitors of human tyrosyl-DNA phosphodiesterase 1 (TDP1): qHTS in cells in absence of CPT | Potency, µM (highest dose often 46.2 µM), inactives show top-dose activity change, negative = growth inhibition, actives largely listed as inhibitors | DT40 Tdp1-/- hTDP1 cells, no CPT, ATP luminescence, 48 h | 15% of 420,000 active; further: potency means the concentration at half of the fitted maximal effect; on the % scale 0 is the no-effect control and ±100 the full control effect; nearly all actives have a fitted effect of over 55% in size
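DT40 Tdp1-/-;hTDP1 cells, no CPT (DMSO vehicle only), 400 cells/well; compounds pin-transferred; ≥48 hr, 37 °C; CellTiter-Glo 30 min RT dark, luminescence read.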
TDP1 block = qHTS Assay for Inhibitors of Tyrosyl-DNA Phosphodiesterase (TDP1). Tyrosyl-DNA phosphodiesterase 1 (Homo sapiens), Q9NUW8. recombinant TDP1, AlphaScreen DNA substrate cleavage. Potency, µM (highest dose often 130 µM), for inactives: at the top dose activity change, negative = inhibition, hits mostly inhibitors. 0.28% of 350,000 active. AID 485290, 2010; further: potency means the concentration at half of the fitted maximal effect; on the % scale 0 is the no-effect control and ±100 the full control effect; nearly all actives have a fitted effect of over 40% in size
Target sequence (Q9NUW8 whole entry, looked up): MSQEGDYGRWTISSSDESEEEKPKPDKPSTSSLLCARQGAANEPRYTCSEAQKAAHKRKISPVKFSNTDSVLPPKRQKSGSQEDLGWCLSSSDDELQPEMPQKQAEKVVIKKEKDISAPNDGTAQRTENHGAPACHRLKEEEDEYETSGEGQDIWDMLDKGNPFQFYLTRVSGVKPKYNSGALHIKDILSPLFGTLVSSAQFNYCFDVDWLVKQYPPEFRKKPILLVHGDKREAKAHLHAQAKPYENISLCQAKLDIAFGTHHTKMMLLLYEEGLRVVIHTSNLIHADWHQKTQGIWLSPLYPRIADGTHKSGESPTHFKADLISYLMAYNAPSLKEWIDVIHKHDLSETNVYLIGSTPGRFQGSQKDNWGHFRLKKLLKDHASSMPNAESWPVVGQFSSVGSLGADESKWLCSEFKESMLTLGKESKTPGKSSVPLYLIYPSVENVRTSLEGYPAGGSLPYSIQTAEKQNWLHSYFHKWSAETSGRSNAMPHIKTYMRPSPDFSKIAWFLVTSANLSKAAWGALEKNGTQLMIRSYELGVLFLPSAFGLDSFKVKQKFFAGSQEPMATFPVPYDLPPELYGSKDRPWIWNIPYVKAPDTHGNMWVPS
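Enzyme-compound mixtures sat 15 min at room temperature, followed by a 5 min reaction with 15 nM final substrate and 10 min with AlphaScreen beads. Recombinant human Tdp1 was used at 1 nM final.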
DT40 TDP1 CPT = qHTS for Inhibitors of human tyrosyl-DNA phosphodiesterase 1 (TDP1): qHTS in cells in presence of CPT; chicken DT40 Tdp1-/-;hTDP1 cells + 20 nM CPT, ATP luminescence, 48 h; 12% of 420,000 active; Potency, µM (series often up to 46.2 µM), for the others: top-dose activity change, negative = growth inhibition, usual class: inhibitors; further: potency means the concentration at half of the fitted maximal effect; on the % scale 0 is the no-effect control and ±100 the full control effect; nearly all actives have a fitted effect of over 55% in size
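Chicken DT40 Tdp1-/- cells stably complemented with human TDP1 were seeded at 400 cells/well in medium containing 20 nM camptothecin, exposed to pin-transferred compounds, and grown at 37 °C for at least 48 hr. Viability was read as ATP luminescence.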
HepG2 viability = qHTS for Inhibitors of TGF-b: Cytotox Counterscreen; HepG2 CAGA-GFP viability, ATP luminescence, 18 h; Potency, µM (series often up to 46.1 µM), for inactives: at the highest dose activity change, negative = cytotoxicity, hits mostly cytotoxic; 0.76% of 410,000 active; AID 588856, 2011; further: potency means the concentration at half of the fitted maximal effect
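CellTiter-Glo luminescence gave cytotoxicity after 18 hours at 37 degrees C. The cells were HepG2 CAGA-GFP in 1% FBS DMEM, stimulated with 500 pg/mL TGF-beta after compound addition. %Activity was normalised to no-cell wells (complete cell-killing) and DMSO (no toxicity), and curves were fitted and classified.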
IL-1B inflam inh = qHTS for Inhibitors of Inflammasome Signaling: IL-1-beta AlphaLISA Primary Screen; 4.7% of 360,000 active; THP-1 LPS/ATP IL-1B secretion, AlphaLISA, 16 h; hits give low values; activity change, % at 57.5 µM; in the data active means activity change below about -50%; inconclusive means mostly about -30% to -49%; further: on the % scale 0 is the no-effect control and ±100 the full control effect
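Secreted IL-1B measured by AlphaLISA bead assay after 16 h compound exposure of THP-1 cells; compounds (final up to 57.5 uM) added 1 h before LPS (250 ng/mL) and ATP (1.25 mM) stimulation; lower signal means less secretion.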
An asterisk follows results filed as active; ? = inconclusive; nt = no result given. In the library only some 18% were active in any assay of this set; here they are far more common. Unless noted, the call rests on the fitted dose curve; in most records, active means well fitted curve in the direction sought with a large enough effect; inconclusive means small, poorly fitted or top-dose-only effect, or another doubt; inactive means no such curve, though single readings can be large; an effect the other way counts as inactive or inconclusive.

SMILES	TGFb SMAD3 inh	TDP1 cell noCPT	TDP1 block	DT40 TDP1 CPT	HepG2 viability	IL-1B inflam inh
COc1ccc(C(=O)NC2CCCc3c2cnn3-c2cc(F)cc(F)c2)c(OC)n1 (centres undefined)	2%	-17%	-5%	-26%	2%	14
CCN(CC)CCC(=O)N1c2ccccc2Sc2ccc(NC(=O)OC)cc21	?	0%	5%	-1%	10%	-79*
COc1cc2c(cc1OC)CN(Cc1cc(=O)oc3c(C)c(C)ccc13)CC2	-20%	21µM*	0%	?	-13%	-11
O=C(Nc1cccc(Cl)c1Cl)c1cc(S(=O)(=O)N2CCC3(CC2)OCCO3)ccc1F	33%	23µM*	5%	?	10%	nt
COc1cccc(OC)c1C(=O)Nc1ccc(C(=O)c2ccncc2)cc1	15%	?	5%	13µM*	-2%	5
O=C(Cc1c(F)cccc1Cl)N/N=C/c1cccnc1	-5%	18%	3%	1%	0%	-16
COc1cc(C2c3c(-c4ccccc4)n[nH]c3C(=O)N2c2ccccc2)ccc1O (centres undefined)	-5%	?	5%	?	-27%	-23
COc1ccc(-n2nnnc2C(c2ccccc2OC(F)(F)F)N2CCN(C/C=C/c3ccccc3)CC2)cc1 (centres undefined)	?	16µM*	nt	23µM*	-1%	-10
Cc1ccc(N=Nc2[nH]c3ccccc3c2O)cc1	11%	-3%	0%	-1%	-16%	4
CN(C)c1ncnc2c1ncn2[C@H]1CN(Cc2ccc(-c3ccccc3)cc2)C[C@@H](CO)O1	-19%	15µM*	nt	?	-21%	-5
COc1ccc(OC)c(NC(=O)CSc2nc3[nH]c(=O)cc(O)c3s2)c1	-10%	-9%	-2%	2%	-2%	7
Cc1ccc(Cl)cc1N1CCN(C(=O)c2ccc(CS(=O)(=O)c3ccccc3C)o2)CC1	?	18µM*	3%	?	-40%	nt
Cc1sc(NC(=O)c2ccco2)c(CN2CCN(c3ccc(F)cc3)CC2)c1C	-12%	12µM*	1%	21µM*	5%	-3
COc1cc(NC(=O)Cn2ncc3c2-c2ccccc2OC3)cc(OC)c1OC	1%	?	1%	?	-28%	12
CCC(=O)NC(c1ccccc1Cl)c1c(O)ccc2ccccc12 (centres undefined)	?	?	-1%	16µM*	-30%	18
CCc1ccc(CN(C(=O)c2nc(SC)ncc2Cl)C2CCS(=O)(=O)C2)cc1 (centres undefined)	-18%	?	5%	?	-51%	nt
Cc1cccc(NC(=O)c2ccc3c(c2)CCN3S(C)(=O)=O)c1	-6%	-1%	2%	-19%	-2%	-64*
CCN(CC)C(=O)C1=C(C)Nc2ncnn2C1c1cccnc1 (centres undefined)	11%	-5%	1%	1%	8%	12
Cc1ccc(CN2CCN(CC(=O)Nc3ccc(C)c(C)c3)S2(=O)=O)cc1	-27%	?	6%	?	-20%	nt
O=C(CCc1nc2cccnc2n1Cc1cccs1)Nc1cccc(C(F)(F)F)c1	?	10µM*	4%	16µM*	-50%	nt
Cc1ccc(N/C=C(\C2OC(=O)c3ccccc32)[N+](=O)[O-])c(C)c1 (centres undefined)	-33%	-30%	9%	1%	-18%	-77*
